Assay results reported in PubChem BioAssay AID588689 (Southern Research Specialized Biocontainment Screening …, 2011).
Among all 340,000 compounds or so, about 1,000 (0.29%) were called active. Rule as the data show it: inconclusive = inhibition above about 29% without an active follow-up result; inactive = below that. A selection follows. Measured potencies and affinities stand elsewhere.

Molecular target: Genome polyprotein (Dengue virus type 2 (strain 16681-PDK53)) (UniProt P29991)
Test: Dengue-2 NS5 methyltransferase inhibitors, primary screen, biochemical, confirmation dose response (AID 588689)
Settings: Dengue-2 NS5 methyltransferase capping enzyme assay, at 25 µM, stronger effect = higher value
[1] = measured here: pilot screen replicate inhibition

Row | Structure (SMILES) | inhibition | inhibition [1] [%]
1 | Cc1cc(C)c(NC(=O)c2ccc3c(c2)NC(=O)C(C)S3)c(C)c1 (configuration not stated) | -0.76% (inactive) | –
2 | O=S(=O)(NCCc1ccc(F)cc1)c1ccc(F)cc1Br | -1.99% (inactive) | -0.92
3 | CCCCCC(=O)NNC1=NCC(Cc2cccc(Cl)c2)S1 (configuration not stated) | -9.62% (inactive) | –
4 | CCN(Cc1cnn(C)c1)Cc1nc(Cc2ccccc2Cl)no1 | -2.18% (inactive) | –
5 | CCCCN1C(=O)/C(=C2\SC(N3CCCCC3)=NC2=O)c2ccccc21 | 1.1% (inactive) | –
6 | O=C(NCc1ccccc1)c1cccc(S(=O)(=O)N2CCCCC2)c1 | -8.7% (inactive) | –
7 | COc1ccc(OC)c(/C=N/NC(=O)c2ccncc2)c1 | -7.07% (inactive) | –
8 | CCc1ccccc1N(CC(=O)OC)S(C)(=O)=O | 3.12% (inactive) | –
9 | O=C1OC(c2ccccc2)(c2ccccc2)c2ccccc21 | -6.99% (inactive) | –
10 | Cc1cc(O)ccc1C1(c2ccc(O)cc2C)OC(=O)c2ccccc21 | -9.01% (inactive) | –
11 | O=C1OC2(c3ccccc31)c1ccccc1-c1ccccc12 | 8.53% (inactive) | –
12 | O=C1OC(c2ccccc2)(c2ccc(O)cc2)c2ccccc21 (configuration not stated) | 0.78% (inactive) | –
13 | CC1CCCN(C(=O)c2nn(C)c3c2CS(=O)(=O)c2ccccc2-3)C1 (configuration not stated) | -6.35% (inactive) | –
14 | COc1ccc(/C=C/C(=O)NC(C)(C)C)cc1S(=O)(=O)N1CCOCC1 | 3.24% (inactive) | –
15 | O=C(Nc1ccc2oc(=O)ccc2c1)c1cc([N+](=O)[O-])ccc1N1CCOCC1 | -4.64% (inactive) | –
16 | Cc1ccc(OC(C)C(=O)N2CC(=O)Nc3ccccc32)cc1 (configuration not stated) | 1.78% (inactive) | –
17 | C[C@@H]1CN([C@@H](C)CO)C(=O)Cc2cc(NC(=O)Nc3ccc(F)cc3)ccc2O[C@@H]1CN(C)Cc1ccc(Cl)c(Cl)c1 | -10.3% (inactive) | –
18 | Cc1nc(SCC(=O)NC(C)(C)C)c2c(-c3cccs3)csc2n1 | -9.82% (inactive) | –
19 | COc1ccc(N2CCN(C(c3nnnn3C3CCCC3)C(C)C)CC2)cc1 (configuration not stated) | -0.74% (inactive) | –
20 | Cc1ccc(C)n1Cc1ccccc1Cl | -24.6% (inactive) | –
21 | C=CCNC(=O)COc1c(C)ccc(C)c1C | -2.27% (inactive) | –
22 | CCOC(=O)N1CCC(N2C(=O)c3ccc(C(=O)NCCC(C)C)cc3C2=O)CC1 | -0.65% (inactive) | –
23 | O=C(O)c1ccc(NC(=O)C(c2ccccc2)c2ccccc2)cc1 | -5.43% (inactive) | –
24 | O=C(Nc1ccc(C(=O)c2ccc(C(=O)O)c(C(=O)O)c2)cc1)c1ccccc1 | 6.21% (inactive) | –

Row | Structure (SMILES) | inhibition | inhibition [1] [%]
25 | NC1=NN(c2c(Cl)cc(Cl)cc2Cl)C(=O)C1 | -5.65% (inactive) | –
26 | CC(C)(C)C(=O)NC1=NN(c2c(Cl)cc(Cl)cc2Cl)C(=O)C1 | 6.11% (inactive) | –
27 | CC(C)/C=C/C(=O)N1CCC(N2CCC(C(=O)NCC3CCCO3)CC2)CC1 (configuration not stated) | 6.04% (inactive) | –
28 | O=C(NCc1ccccn1)c1cccc(S(=O)(=O)N2CCc3ccccc32)c1 | 5.83% (inactive) | –
29 | Cc1c(NC(=O)c2ccc3c(c2)C(=O)N(Cc2ccco2)C3=O)cccc1C(=O)O | 6.25% (inactive) | –
30 | O=C(Nc1ccc(O)cc1C(=O)O)c1ccc2c(c1)C(=O)N(Cc1ccco1)C2=O | -4.89% (inactive) | –
31 | O=C1CSC(=S)N1/N=C/c1ccc2c(c1)OCCO2 | -7.17% (inactive) | –
32 | Cc1ccc(OCC(=O)NCCNC(=O)c2cnccn2)cc1C | -4.45% (inactive) | –
33 | COc1ccccc1C(NC(C)=O)c1cc(Cl)c2cccnc2c1O (configuration not stated) | -1.32% (inactive) | –
34 | Oc1c(C(Nc2ccccn2)c2cccnc2)cc(Cl)c2cccnc12 (configuration not stated) | -1.46% (inactive) | –
35 | CCOCCSc1n[nH]c(=O)n1CCc1ccccc1 | 0.65% (inactive) | –
36 | COC(=O)CCCC1=CC2=CC(=O)C(C)(OC(=O)C3CCCC3)C(=O)C2=CO1 (configuration not stated) | -2.4% (inactive) | –
37 | CCCCC1=CC2=CC(=O)C(C)(OC(=O)C3CCCC3)C(=O)C2=CO1 (configuration not stated) | -4.96% (inactive) | –
38 | O=C(Nc1ccccc1N1CCCCC1)C1CC(=O)N(c2ccccc2F)C1 (configuration not stated) | -1.45% (inactive) | –
39 | COCCNc1nc2ccccc2n2cnnc12 | -9.27% (inactive) | –
40 | N#Cc1c2ccc([N+](=O)[O-])cc2[n+]([O-])n1-c1ccccc1 | 15.2% (inactive) | –
41 | O=[N+]([O-])c1cc(Br)c(Nc2ccccc2)c([N+](=O)[O-])c1 | 5.88% (inactive) | –
42 | CCO[C@H]1OC(C(=O)N2CCN(C)CC2)=C[C@@H](c2ccc(C(F)(F)F)cc2)[C@@H]1CCCO | -3.14% (inactive) | –
43 | CC1=NN(C(N)=S)C(=O)C1N=Nc1ccc(Br)cc1 (configuration not stated) | 7.71% (inactive) | –
44 | CC1=NN(C(N)=S)C(=O)C1N=Nc1c(C)cc(C)cc1C (configuration not stated) | -2.39% (inactive) | –
45 | Cc1ccc(Sc2sc(=O)n(C)c2S(=O)(=O)c2ccc(C)cc2)cc1 | -2.3% (inactive) | –
46 | Cc1ccc(Sc2c(C)[nH]n(C(C)(C)C)c2=O)cc1 | -4.77% (inactive) | 2.59
47 | CCOc1ccc(OCc2ccc(C(=O)N(CC)CC)cc2)cc1 | -20% (inactive) | –
48 | CCn1c(CSc2nccn2C)nc2cc(C(=O)O)ccc21 | 1.61% (inactive) | –

Row | Structure (SMILES) | inhibition | inhibition [1] [%]
49 | CCn1c(CSc2nnc(-c3ccncc3)n2C)nc2cc(C(=O)O)ccc21 | 7.11% (inactive) | –
50 | O=C(CCn1c(=O)oc2ccc(Cl)cc21)NCCCN1CCOCC1 | -12.3% (inactive) | –
51 | CCOc1ccc2nc(SCC(=O)NC3CCCc4ccccc43)sc2c1 (configuration not stated) | -8.65% (inactive) | –
52 | O=C1NC2(CCCCCC2)Cc2ccccc21 | -4.23% (inactive) | –
53 | Cc1cc(SCC(=O)Nc2ccccc2)n2ncc(-c3ccccc3)c2n1 | -3.11% (inactive) | –
54 | Cc1ccc(NC(=O)c2ccc(-n3cccn3)c([N+](=O)[O-])c2)cc1 | 0.68% (inactive) | –
55 | O=C1c2ccccc2C(O)(c2ccccc2)N1c1ccncc1 (configuration not stated) | -5.22% (inactive) | –
56 | Cc1ccc(N2C(=O)c3ccccc3C2(O)c2ccccc2)cc1 (configuration not stated) | -0.39% (inactive) | –
57 | CC1CN(C(=O)c2nn(C)cc2[N+](=O)[O-])CC(C)O1 (configuration not stated) | -1.37% (inactive) | –
58 | CCCCn1c(-c2cccnc2)nc2cc3[nH]c(=O)c(C(C)C)nc3cc21 | 4.01% (inactive) | –
59 | COc1ccccc1OCC#CCSc1ncccn1 | -53.6% (inactive) | –
60 | C#CCN(C[C@H]1[C@H](OC(=O)Nc2cccs2)[C@H](OC(=O)Nc2cccs2)C[C@H]2C(=O)N(c3ccccc3)C(=O)[C@@H]12)S(=O)(=O)c1ccc(C)cc1 | 2.32% (inactive) | –
61 | COc1ccc(S(=O)(=O)/C(C#N)=C/Nc2cccc(F)c2)cc1 | -2.28% (inactive) | –
62 | Cc1ccc(F)c(NC(=O)CCc2ccccc2)c1 | -5.56% (inactive) | –
63 | Cc1ccc(NC(=O)/C(C#N)=N/Nc2ccc(C(=O)O)cc2)c(C)c1 | 3.18% (inactive) | –
64 | Cc1ccc(C)c2[nH]c(=O)c(CCNS(=O)(=O)c3ccccc3)cc12 | -0.7% (inactive) | –
65 | COc1cc(/C=C2\SC(=S)N(CCC(=O)Nc3ccccc3)C2=O)cc(OC)c1OC | 0% (inactive) | –
66 | COc1cc(/C=C2\SC(=S)N(Nc3ccccc3)C2=O)cc(OC)c1OC | -1.38% (inactive) | –
67 | Cc1ncsc1CCOC(=O)C12CC3CC(CC(C3)C1)C2 | -12.1% (inactive) | –
68 | CCOC(=O)c1c(C)nc(C)c(C(=O)OCC)c1-c1ccc(OC)cc1 | 0.8% (inactive) | –
69 | O=C(NC(Cc1c[nH]c2ccccc12)C(=O)Nc1ccc(OC(F)(F)F)cc1)c1cccs1 (configuration not stated) | -0.91% (inactive) | –
70 | O=C1C=C(O)c2cccc(O)c2C1=O | 10.9% (inactive) | –
71 | O=C1C(=O)c2c(ccc3ccccc23)-c2ccccc21 | 8.87% (inactive) | –
72 | COc1cc(C2CC(=O)c3c(O)cc(O)cc3O2)ccc1O (configuration not stated) | -4.19% (inactive) | –

Row | Structure (SMILES) | inhibition | inhibition [1] [%]
73 | COc1c(CC=C(C)C)cc(C2CC(=O)c3c(O)cc(O)cc3O2)cc1CC=C(C)C (configuration not stated) | 1.45% (inactive) | –
74 | O=C(Nc1ccccn1)c1ccc(Cl)c(S(=O)(=O)N2CCCC2)c1 | -10.4% (inactive) | –
75 | O=C(CCN1CCN(CCO)CC1)Nc1cccc(Br)c1 | 0% (inactive) | –
76 | N#Cc1cc([N+](=O)[O-])ccc1NC(=O)COC(=O)C1CC2CCCC(C1)C2=O (configuration not stated) | -2.16% (inactive) | –
77 | CCOc1cc(/C=N\Nc2ccc([N+](=O)[O-])cc2)ccc1OCC(=O)Nc1ccc(C)c(C)c1 | 22% (inactive) | –
78 | COc1cc(/C=N/NC(N)=O)ccc1OCC(=O)Nc1ccc(C)c(C)c1 | -9.1% (inactive) | –
79 | CCC(=O)Nc1nnc(-c2cccs2)s1 | -6.55% (inactive) | –
80 | COc1cc(/C=C2/SC(N)=NC2=O)ccc1Oc1ccc([N+](=O)[O-])cc1[N+](=O)[O-] | 4.51% (inactive) | –
81 | CCN(CC)S(=O)(=O)c1ccc(OC)c(NS(=O)(=O)Cc2ccccc2)c1 | -2.33% (inactive) | –
82 | COc1ccc([N+](=O)[O-])cc1NS(=O)(=O)Cc1ccccc1 | -3.44% (inactive) | –
83 | COc1ccc(NS(=O)(=O)Cc2ccccc2)cc1OC | 0% (inactive) | –
84 | CSc1ccc(S(=O)(=O)Nc2ccc3c(c2)NC(=O)CC3)cc1 | 0% (inactive) | –
85 | CN(CC(=O)Nc1ccc(Cl)c(C(F)(F)F)c1)C(=O)c1cccc2cccnc12 | 2.2% (inactive) | –
86 | Cc1ccc(O)c(NC(=O)Cc2ccc3ccccc3c2)c1 | -11.9% (inactive) | –
87 | CC(NC(=O)CCNS(=O)(=O)c1cccc2nonc12)c1ccccc1 (configuration not stated) | -6.33% (inactive) | –
88 | O=Cc1cn(CCC(=O)O)nc1-c1cccc(Cl)c1 | -3.9% (inactive) | –
89 | CCOC(=O)/C(C#N)=C/c1cn(CCC(=O)O)nc1-c1cccc(Cl)c1 | -8.58% (inactive) | –
90 | O=C(O)CCn1cc(/C=C2\NC(=S)N(c3ccccc3)C2=O)c(-c2ccc(Br)cc2)n1 | 3.12% (inactive) | –
91 | O=Cc1cn(CCC(=O)O)nc1-c1cccc(Br)c1 | 14.3% (inactive) | –
92 | O=C(O)CCn1cc(C(=O)O)c(-c2ccccc2)n1 | -1.47% (inactive) | –
93 | O=C(O)CCn1cc(/C=C2/NC(=S)N(c3ccccc3)C2=O)c(-c2ccccc2)n1 | 2.91% (inactive) | –
94 | NC(=S)N/N=C/c1cn(CCC(=O)O)nc1-c1cccc(Br)c1 | -15.9% (inactive) | –
95 | Cc1ccc(-c2nn(CCC(=O)O)cc2/C=C\C(=O)c2ccc(Br)cc2)cc1 | 7.02% (inactive) | –
